Read-out in assay [1]: Transforming growth factor beta 1 (TGFb1), TGFB1 (gene 7040)
Kind of assay: BSK_KF3CT_TGFb1: BioMAP Diversity Plus: KF3CT Assay for Transforming growth factor beta 1 (TGFb1) Biomarker Activity (AID 2283072). As to conditions: primary human keratinocytes with fibroblasts; actives raise or lower the signal. The procedure, abridged:
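Human keratinocyte/foreskin fibroblast co-culture; TGF-b1 measured by ELISA 24 h after dosing, fitted bidirectionally versus DMSO. Cytotoxicity checked in parallel cultures by total protein (SRB staining, 560 nm).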

Read-out in assay [2]: Matrix Metallopeptidase 9 (MMP9), MMP9 (gene 4318)
Kind of assay: BSK_KF3CT_MMP9: BioMAP Diversity Plus: KF3CT Assay for Matrix Metallopeptidase 9 (MMP9) Biomarker Activity (AID 2283074).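 As to AC50: MMP9 protein level quantified by ELISA in the co-culture.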 As to conditions: primary human keratinocytes with fibroblasts; actives raise or lower the signal. The method, boiled down: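 Human keratinocyte and foreskin fibroblast co-culture exposed to chemicals for 24 h; MMP9 biomarker measured by ELISA, bidirectional fitting relative to DMSO; cytotoxicity tracked by SRB total protein staining in parallel cultures.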

Read-out in assay [3]: CD40, CD40 (gene 958)
Kind of assay: BSK_LPS_CD40: BioMAP Diversity Plus: LPS Assay for CD40 Biomarker Activity (AID 2283076). To be noted: primary human HUVEC with PBMC; actives raise or lower the signal. The procedure, abridged: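 ELISA readout of CD40 in HUVEC/PBMC co-culture (BSK_LPS system), 24 h post-dosing; bidirectional curve fit, DMSO baseline; parallel SRB total-protein staining for cytotoxicity.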

Read-out in assay [4]: E-selectin (Homo sapiens) (UniProt P16581)
Kind of assay: BSK_LPS_Eselectin: BioMAP Diversity Plus: LPS Assay for Eselectin Biomarker Activity (AID 2283077). To be noted: primary human HUVEC with PBMC; actives raise or lower the signal. The method, boiled down: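 ELISA readout of E-selectin, 24 h post-dose, HUVEC + PBMC co-culture (LPS system). Gain or loss of signal vs DMSO baseline, bidirectional fit.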

Read-out in assay [5]: Interleukin-8 (IL8), CXCL8 (gene 3576)
Nature of the assay: BSK_LPS_IL8: BioMAP Diversity Plus: LPS Assay for Interleukin-8 (IL8) Biomarker Activity (AID 2283078). As to conditions: primary human HUVEC with PBMC; actives raise or lower the signal. The method, boiled down:
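HUVEC + PBMC co-culture, LPS-activated; test chemicals dosed, IL-8 read by ELISA at 24 h. Bidirectional curve fit vs DMSO baseline (gain or loss of signal).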

Assay [6] is described as follows: BSK_LPS_SRB: Viability Assessment in the BioMAP Diversity Plus: LPS Assay (AID 2283079).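 Also: total protein by sulforhodamine B absorbance as a cytotoxicity measure; measured one day after compound addition; fitted in both directions against DMSO so loss or gain of signal counts.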 As to conditions: primary human HUVEC with PBMC. The method, boiled down: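 HUVEC + PBMC co-culture, LPS-stimulated; compound 24 h. 10% TCA fix, 0.1% SRB stain, A560. Bidirectional fit vs DMSO.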
Read-out in assay [7]: Interleukin-1 alpha (IL1a), IL1A (gene 3552)
Kind of assay: BSK_LPS_IL1a: BioMAP Diversity Plus: LPS Assay for Interleukin-1 alpha (IL1a) Biomarker Activity (AID 2283080). As to conditions: primary human HUVEC with PBMC; actives raise or lower the signal. The method, boiled down: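 HUVEC/PBMC co-culture, LPS system; 24 h after dosing; IL-1a by ELISA; gain or loss of signal fitted bidirectionally vs DMSO baseline.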

Read-out in assay [8]: Monocyte Chemoattractant Protein-1 (MCP1), CCL2 (gene 6347)
Nature of the assay: BSK_LPS_MCP1: BioMAP Diversity Plus: LPS Assay for Monocyte Chemoattractant Protein-1 (MCP1) Biomarker Activity (AID 2283081).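 As to AC50: secreted MCP-1 protein quantified by ELISA in culture supernatant.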 As to conditions: primary human HUVEC with PBMC; actives raise or lower the signal. The procedure, abridged:
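ELISA read-out of MCP-1 after 24 h chemical dosing of a human umbilical vein endothelial cell/peripheral blood mononuclear cell co-culture stimulated with LPS. Gain or loss of signal fitted relative to DMSO controls.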

Assay [9] is described as follows: BSK_LPS_PGE2: BioMAP Diversity Plus: LPS Assay for Prostaglandin E2 (PGE2) Biomarker Activity (AID 2283082). To be noted: primary human HUVEC with PBMC; actives raise or lower the signal. The procedure, abridged: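 HUVEC plus human PBMC co-culture stimulated with LPS; secreted PGE2 quantified by ELISA 24 h after chemical dosing. Activity fitted bidirectionally against DMSO baseline; parallel SRB staining (0.1% SRB after 10% TCA fixation, 560 nm) flags overt cytotoxicity.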

Read-out in assay [10]: Macrophage colony-stimulating factor (MCSF), CSF1 (gene 1435)
Kind of assay: BSK_LPS_MCSF: BioMAP Diversity Plus: LPS Assay for Macrophage colony-stimulating factor (MCSF) Biomarker Activity (AID 2283083). To be noted: primary human HUVEC with PBMC; actives raise or lower the signal. The method, boiled down: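 HUVEC + PBMC co-culture (human primary), 24 h post-dose; M-CSF by ELISA; gain/loss of signal fitted bidirectionally vs DMSO baseline.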

Read-out in assay [11]: Tissue Factor, F3 (gene 2152)
Nature of the assay: BSK_LPS_TissueFactor: BioMAP Diversity Plus: LPS Assay for Tissue Factor Biomarker Activity (AID 2283084). To be noted: primary human HUVEC with PBMC; actives raise or lower the signal. The method, boiled down:
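HUVEC/PBMC co-culture, LPS-activated; CD142 ELISA read 24 h post-dose; bidirectional curve fit vs DMSO negative control.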

Read-out in assay [12]: Vascular cell adhesion molecule 1 (VCAM1), VCAM1 (gene 7412)
Nature of the assay: BSK_LPS_VCAM1: BioMAP Diversity Plus: LPS Assay for Vascular cell adhesion molecule 1 (VCAM1) Biomarker Activity (AID 2283086). To be noted: primary human HUVEC with PBMC; actives raise or lower the signal. The procedure, abridged: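 Human umbilical vein endothelial cells co-cultured with PBMC and stimulated with LPS; VCAM-1 measured by ELISA 24 h after dosing. Bidirectional curve fitting against DMSO baseline; cytotoxicity tracked in parallel by SRB total-protein staining.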

Read-out in another assay: CD38, CD38 (gene 952)
Nature of the assay: BSK_SAg_CD38: BioMAP Diversity Plus: SAg Assay for CD38 Biomarker Activity (AID 2283087). To be noted: primary human HUVEC with PBMC; actives raise or lower the signal. The procedure, abridged:
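Human HUVEC plus PBMC co-culture stimulated with superantigen; CD38 measured by ELISA 24 h after chemical dosing. Fluorescence read-out, bidirectional fit against DMSO; cytotoxicity tracked in parallel by SRB and Alamar Blue.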

Read-out in assay [13]: CD40, CD40 (gene 958)
Nature of the assay: BSK_SAg_CD40: BioMAP Diversity Plus: SAg Assay for CD40 Biomarker Activity (AID 2283088). To be noted: primary human HUVEC with PBMC; actives raise or lower the signal. The method, boiled down: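 HUVEC/PBMC co-culture, 24 h post-dose; CD40 by ELISA, fluorescence intensity; bidirectional fit vs DMSO negative control.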

Read-out in the next assay: CD69, CD69 (gene 969)
Kind of assay: BSK_SAg_CD69: BioMAP Diversity Plus: SAg Assay for CD69 Biomarker Activity (AID 2283089).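 As to AC50: cell surface CD69 protein quantified by ELISA with fluorescence detection.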 To be noted: primary human HUVEC with PBMC; actives raise or lower the signal. The procedure, abridged: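 ELISA, fluorescence read-out: CD69 on human umbilical vein endothelial cell + PBMC co-culture, 24 h post-dosing. Gain or loss of signal fitted bidirectionally against DMSO baseline.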

Read-out in assay [14]: Monocyte Chemoattractant Protein-1 (MCP1), CCL2 (gene 6347)
Kind of assay: BSK_SAg_MCP1: BioMAP Diversity Plus: SAg Assay for Monocyte Chemoattractant Protein-1 (MCP1) Biomarker Activity (AID 2283090). To be noted: primary human HUVEC with PBMC; actives raise or lower the signal. The procedure, abridged: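 MCP-1 levels in the endothelial–PBMC SAg co-culture were quantified by ELISA at 24 h post-dosing; both increases and decreases versus DMSO scored. Cytotoxicity monitored by SRB total protein in parallel cultures.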

Read-out in assay [15]: E-selectin (Homo sapiens) (UniProt P16581)
Kind of assay: BSK_SAg_Eselectin: BioMAP Diversity Plus: SAg Assay for Eselectin Biomarker Activity (AID 2283091). As to conditions: primary human HUVEC with PBMC; actives raise or lower the signal. The procedure, abridged: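 E-selectin ELISA readout at 24 h post-dosing in human umbilical vein endothelial cell/PBMC co-culture; gain or loss of signal fitted relative to DMSO baseline.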

Read-out in assay [16]: Tumor necrosis factor (Homo sapiens) (UniProt P01375)
Kind of assay: BSK_LPS_TNFa: BioMAP Diversity Plus: LPS Assay for Tumour Necrosis Factor alpha (TNFa) Biomarker Activity (AID 2283085). To be noted: primary human HUVEC with PBMC; actives raise or lower the signal. The procedure, abridged:
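Human umbilical vein endothelial cells co-cultured with PBMC and stimulated with LPS. TNFa was measured by ELISA 24 h after chemical dosing, fitted bidirectionally relative to DMSO.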

These results are taken from PubChem BioAssay (EPA / NIEHS).

A word on the AC50: it is the midpoint of the concentration-response curve, whichever way the signal moves.

SMILES strings stand for the structures. Active and inactive are the calls of the source. The calls were made as follows: active = hit-call score of the fitted dose curve at least 0.9, where 1 is the maximum; inactive = score below 0.9.

Sequence of E-selectin (Homo sapiens) (P16581 whole entry, looked up): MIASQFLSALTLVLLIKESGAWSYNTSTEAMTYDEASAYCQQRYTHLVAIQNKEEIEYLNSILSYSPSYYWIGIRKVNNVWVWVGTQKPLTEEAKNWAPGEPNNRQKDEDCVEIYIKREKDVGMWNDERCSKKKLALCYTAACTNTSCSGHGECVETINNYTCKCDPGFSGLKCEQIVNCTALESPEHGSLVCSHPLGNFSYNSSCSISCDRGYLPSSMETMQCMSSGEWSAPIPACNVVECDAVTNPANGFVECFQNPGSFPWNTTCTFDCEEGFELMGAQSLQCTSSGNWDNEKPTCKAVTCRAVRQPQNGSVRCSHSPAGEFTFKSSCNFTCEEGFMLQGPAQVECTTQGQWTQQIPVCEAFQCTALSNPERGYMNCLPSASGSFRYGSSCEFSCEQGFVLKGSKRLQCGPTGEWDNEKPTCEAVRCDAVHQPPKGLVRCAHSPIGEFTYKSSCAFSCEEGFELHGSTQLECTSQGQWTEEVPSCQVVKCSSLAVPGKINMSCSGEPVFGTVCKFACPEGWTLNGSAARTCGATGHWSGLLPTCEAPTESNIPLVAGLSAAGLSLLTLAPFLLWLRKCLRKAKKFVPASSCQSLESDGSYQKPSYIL
Sequence of Tumor necrosis factor (Homo sapiens) (P01375 whole entry, looked up): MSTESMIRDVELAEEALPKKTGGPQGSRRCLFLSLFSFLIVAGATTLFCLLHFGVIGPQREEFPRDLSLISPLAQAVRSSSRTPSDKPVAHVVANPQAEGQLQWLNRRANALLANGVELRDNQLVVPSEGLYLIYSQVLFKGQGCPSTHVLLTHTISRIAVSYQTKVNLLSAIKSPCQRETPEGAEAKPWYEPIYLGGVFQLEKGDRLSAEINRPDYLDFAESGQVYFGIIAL

For `COC(=O)c1cccc(C)c1S(=O)(=O)NC(=O)Nc1nc(OCC(F)(F)F)nc(N(C)C)n1`, the outcome is “inactive” in assay [1]; “inactive” in assay [2]; “inactive” with CD40, CD40 (gene 958) [3]; “inactive” in assay [4]; “inactive” in assay [5]; “inactive” in assay [6]. Moreover, the outcome in assay [7], in assay [8], in [9], in assay [10], in assay [11] and in [12] was inactive. Moreover, the outcome in the assay with CD38, CD38 (gene 952) is “inactive”; with CD40, CD40 (gene 958) [13], “inactive”; with CD69, CD69 (gene 969) it was “inactive”; in assay [14], “inactive”; in assay [15], “inactive”.

Take `CCCN(CCC)C(=O)SCC`: the outcome was “inactive” in assay [1]; “inactive” in assay [2]; “inactive” in the assay with CD40, CD40 (gene 958) [3]; “inactive” in assay [4]; “inactive” in assay [6]; “inactive” in [7]. Besides, the result in assay [8], in [9], in assay [10], in assay [11], in [16] and in assay [12] was inactive. Further, the outcome with CD38, CD38 (gene 952) was “inactive”; in the assay with CD40, CD40 (gene 958) [13] it was “inactive”; with CD69, CD69 (gene 969), “inactive”; in [14] it was “inactive”; in assay [15], “inactive”.

As for `CCOC(=O)NCCOc1ccc(Oc2ccccc2)cc1`, the outcome in assay [1], in [4], in [7], in assay [9], in assay [11] and in assay [16] was inactive. For the same compound, the result in [12] was inactive. Also, the half-maximal activity concentration (AC50) was 30.3 µM (active) in assay [2]; 8.9 µM (active) in the assay with CD40, CD40 (gene 958) [3]; 14.2 µM (active) in assay [6]; 14.4 µM (active) in [8]; 14.7 µM (active) in [10]; 29.1 µM (active) in the assay with CD38, CD38 (gene 952). Moreover, the AC50 with CD40, CD40 (gene 958) [13] is 14.5 µM (active); with CD69, CD69 (gene 969), 25.3 µM (active); in [14], 26.9 µM (active); in assay [15], 31.8 µM (active).
